Bioassay records from PubChem BioAssay.
ADAM17 inh: ADAM17 inhibitors, primary screen, biochemical, QFRET | recombinant ADAM17, EDANS/DABCYL FRET peptide cleavage | inhibition, % at 6.95 µM | hit rate 0.83% among 370,000 | AID 720648, 2013;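 active means inhibition above the mean of compounds lying between control limits plus 3 SD, set per campaign, cut at about 8.5% in these data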;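 further: 0% = DMSO-only wells as the low control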
KLK7 zymogen act: proKLK7 zymogen activators, primary screen, biochemical, fluorescence intensity | activation, % at 7 µM | AID 652039, 2013 | Kallikrein-7 (Homo sapiens), P49862 | purified proKLK7, EDANS-DABCYL substrate fluorescence; 100% is mature enzyme control, 0% vehicle | hit rate 0.9% among 370,000;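 active means activation above the mean of all tested compounds plus 3 SD, computed per campaign excluding outliers beyond control limits, cut at about 13% in these data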
Target sequence (P49862 whole entry, looked up): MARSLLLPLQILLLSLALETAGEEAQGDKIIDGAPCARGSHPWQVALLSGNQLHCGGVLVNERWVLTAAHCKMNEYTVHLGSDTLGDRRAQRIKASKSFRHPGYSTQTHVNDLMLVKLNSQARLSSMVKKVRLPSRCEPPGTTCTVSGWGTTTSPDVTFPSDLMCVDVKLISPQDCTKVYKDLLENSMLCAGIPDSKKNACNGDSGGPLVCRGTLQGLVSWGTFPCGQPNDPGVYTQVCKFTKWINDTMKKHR
FGF22 binding: binders of human FGF22 protein, primary screen, FGF22 synaptogenesis inhibitor project, biophysical, thermal shift, single point | hit rate 1.5% among 340,000 | recombinant FGF22 thermal shift, SYPRO orange fluorescence; percent of sucrose octasulfate shift, DMSO zero | AID 651658, 2012 | Fibroblast growth factor 22 (Homo sapiens), Q9HCT0 | activity (Tm shift, normalised), % at 9.99 µM;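 active means mean Tm shift, scaled 0 neutral to 100 positive control, at about 1.3% or above, every replicate too, limit read from the data; inconclusive means no clear call, values can overlap the other calls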
Target sequence (Q9HCT0 whole entry, looked up): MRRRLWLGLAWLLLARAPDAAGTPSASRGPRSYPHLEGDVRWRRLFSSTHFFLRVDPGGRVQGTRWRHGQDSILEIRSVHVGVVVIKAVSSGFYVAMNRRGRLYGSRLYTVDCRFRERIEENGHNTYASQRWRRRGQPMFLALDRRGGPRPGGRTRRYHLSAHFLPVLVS
ADAM10 inh: human ADAM10 inhibitors, primary screen, biochemical, QFRET, HTS; Disintegrin and metalloproteinase domain-containing protein 10 (Homo sapiens), O14672; recombinant ADAM10, EDANS/DABCYL FRET peptide cleavage, 3 h; inhibition, % at 7 µM; hit rate 0.62% among 370,000;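 active means inhibition above a per-campaign cutoff equal to the mean of compounds falling between control-based bounds plus 3 SD, cut at about 20% in these data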;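 further: 0% = DMSO wells while the 100% control is not disclosed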
Ecoli rRNA inh: reduced GFP signal of wild-type E. coli, primary screen, bacterial rRNA inhibitor project, GFP/RFP fluorescence, OD600, single point; hit rate 1.6% among 350,000; E. coli WT GFP vs humanized-ribosome RFP mutants, 24 h; active compounds read low; DMSO median 0, no signal -100; AID 720706, 2013; GFP signal change (wild-type ribosome), % (test concentration not listed);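 active means significant combined selectivity score with lowered wild-type GFP, culture density cut under 30%, mutant RFP and density less affected; inactive means any of these conditions unmet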
AID977621: growth inhibition of wild-type GFP E. coli, dose response, H69 mutant RFP, cherry-pick; AID 977621, 2014; activity change, negative = inhibition at 50 µM; shares compounds with Ecoli rRNA inh; 1,900 tested, under 10 active; E. coli wild-type GFP strain growth, fluorescence, 24 h;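 active means Wild-type ribosome reporter drop at least double the humanized mutant ribosome reporter drop, growth loss under a set limit; inconclusive means no clear call, values can overlap the other calls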;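 further: wild-type GFP and H69 mutant RFP strains grown together 50/50 in each well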
AID977628: E. coli growth inhibition, wild-type GFP versus h24 humanized RFP strain, dose response, h24 mutant RFP vs wild-type GFP, cherry-pick | shares compounds with Ecoli rRNA inh | E. coli WT GFP strain growth, fluorescence, 24 h | activity change, negative = inhibition at 50 µM | 1,900 tested, under 10 active | AID 977628, 2014;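 active means compound lowering the normal-ribosome reporter at least twice as much as the humanized-ribosome reporter, growth loss under a set limit; inconclusive means no clear call, values can overlap the other calls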;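 further: wild-type GFP and h24 humanized RFP strains co-cultured 1 to 1 per well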
* hit, by the source's call; u = inconclusive; x = not tested or not shown. The list is not random: actives were taken first. Their share in the collection is about 3.8%.

SMILES | ADAM17 inh | KLK7 zymogen act | FGF22 binding | ADAM10 inh | Ecoli rRNA inh | AID977621 | others
COc1ccc(NC(=O)Nc2ccc3c(c2)C(=O)N([C@H](C)CO)C[C@H](C)[C@@H](CN(C)S(=O)(=O)c2c(C)noc2C)O3)cc1 | x | x | x | x | -1 | x
CCC(=O)N1CC2(C1)[C@@H](c1ccccc1)[C@@H](CO)N2S(=O)(=O)Cc1ccccc1 | x | x | 0 | x | 6 | x
Cc1ccc(CNC(=O)c2c(-c3ccccc3)sc3ccccc23)o1 | -2 | 0 | 0 | 3 | -15 | x
O=S(=O)(c1ccccc1)N1CC[C@@H]2[C@H](CO)Nc3ccc(Br)cc3[C@@H]21 | x | x | 0 | x | -42* | -12
C=CCc1ccc(OCCCCN2CCC(C)CC2)c(OC)c1 | -1 | 0 | x | -1 | x | x
C[C@H]1CC=CC[C@H](c2ccccc2)NC(=O)[C@H](C)N(C)C(=O)c2ccccc2O1 (mixture of isomers) | x | x | x | x | -5 | x
C[C@H]1CCCCO[C@H](CN(C)C(=O)Nc2ccc3c(c2)OCO3)[C@@H](C)CN([C@@H](C)CO)C(=O)c2cc(NS(C)(=O)=O)ccc2O1 | x | x | 0 | x | -2 | x
CC1CCC(C(C)C)C(OCC(O)CN2CCCC(C)C2)C1 (centres undefined) | -5 | 0 | 0 | -4 | -22* | -7.1 | AID977628=u
COc1ccc(NC(=O)Nc2ccc3c(c2)C(=O)N([C@@H](C)CO)C[C@H](C)[C@H](CN(C)Cc2ccncc2)OCCCC[C@@H](C)O3)cc1 | x | x | -1 | x | -2 | x
O=C(NCc1ccccc1)c1sc(=S)n2c1[nH]c(=O)c1ccccc12 | 0 | 1 | x | 8 | x | x
O=C(N[C@@H]1CC[C@H](CCn2cc(C3(O)CCCC3)nn2)O[C@@H]1CO)C1CCCC1 | x | x | 0 | x | 1 | x
CC(C)CC#Cc1ccc([C@@H]2[C@@H](CO)N3C(=O)CN(C(=O)Cc4ccccc4)C[C@@H]23)cc1 | x | x | x | x | -38* | 1.1 | AID977628=u
CO[C@H]1CN(C)C(=O)c2cc(NS(=O)(=O)c3cccc(F)c3)ccc2OC[C@H](C)NC[C@H]1C | x | x | 0 | x | -1 | x
CCOc1ccc(OCc2ccc(C(=O)N3CCCC3)o2)cc1 | -3 | 0 | 0 | -10 | -17* | -7.6 | AID977628=-11
O=C(Nc1cccc2c1CCCC2)c1ccco1 | x | x | 0 | x | -21* | -9.2 | AID977628=-11
CCCc1nc2oc3c(NCCCN(C)C)ncnc3c2c2c1CCCC2 | -25 | 0 | 0 | -68 | -23* | -7.3
O=C(CSc1nnc(-c2ccccc2)n1Cc1ccco1)Nc1ccc(Oc2ccccc2)cc1 | 0 | 0 | x | -5 | x | x
O=C(Nc1cc(F)ccc1F)N[C@@H]1CC[C@H](CCn2cc(C3CCCC3)nn2)O[C@@H]1CO | x | x | x | x | -6 | x
C[C@H](CO)N1C[C@H](C)[C@@H](CN(C)Cc2ccncc2)Oc2c(NC(=O)NC3CCCCC3)cccc2C1=O | x | x | x | x | -4 | x
CC(=O)N(C)C[C@H]1Oc2ncc(/C=C/c3ccccc3)cc2C(=O)N([C@@H](C)CO)C[C@H]1C | x | x | 0 | x | -2 | x
CCCNC(=O)N1CC2(CCN(Cc3ccc(F)cc3)CC2)c2c([nH]c3cc(OC)ccc23)[C@H]1CO | x | x | x | x | -2 | x
COc1ccc(-c2nc(C3CCCCC3)no2)cc1OC | -3 | 1 | 0 | 0 | -19* | -0.86 | AID977628=-16
